Reference: PubChem BioAssay (EPA / NIEHS)
Inconclusive results are not listed. The source made the active and inactive calls. The calls were made as follows: active = hit-call score of the fitted dose curve at least 0.9, where 1 is the maximum; inconclusive = response in the unintended direction; inactive = score below 0.9.

The molecules below were run against human RAR-related Orphan Receptor gamma (RORg), RORC (gene 6097) (UniProt P51449) (assay: ATG_RORg_TRANS: Attagene TRANS-FACTORIAL HepG2 Assay for human RAR-related Orphan Receptor gamma (RORg) (AID 2283011)).
Sequence of human RAR-related Orphan Receptor gamma (RORg), RORC (gene 6097) (P51449 whole entry, looked up, the tested form may be a part): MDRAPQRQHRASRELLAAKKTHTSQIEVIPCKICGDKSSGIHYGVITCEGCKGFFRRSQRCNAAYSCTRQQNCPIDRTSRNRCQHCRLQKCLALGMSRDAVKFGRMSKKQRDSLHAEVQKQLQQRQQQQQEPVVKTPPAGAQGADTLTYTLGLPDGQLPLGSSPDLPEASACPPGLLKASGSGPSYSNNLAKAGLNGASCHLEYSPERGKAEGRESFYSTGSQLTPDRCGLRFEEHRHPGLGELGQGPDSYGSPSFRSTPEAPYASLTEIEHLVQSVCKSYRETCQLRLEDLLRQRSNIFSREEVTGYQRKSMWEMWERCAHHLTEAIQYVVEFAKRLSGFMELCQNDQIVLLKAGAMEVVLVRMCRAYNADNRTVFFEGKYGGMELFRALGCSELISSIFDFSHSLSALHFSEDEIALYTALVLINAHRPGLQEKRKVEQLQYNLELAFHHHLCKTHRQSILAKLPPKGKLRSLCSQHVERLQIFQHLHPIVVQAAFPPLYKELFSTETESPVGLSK
How it was run: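 Transient MRTU transfection of HepG2 (TRANS format, exogenous NR-Gal4 chimera). 24 h dosing. Total RNA → oligo(dT) RT → PCR → 6-FAM labelling → HpaI cut → CE. Gain vs DMSO.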

outcome, inactive:
CCCCCCOC(=O)C(C)C
COC(=O)c1cccnc1
O=C1NC2NC(=O)NC2N1 (stereo not drawn)
NCc1ccco1
O=C(O)CCCCCCCCCCCC(=O)O
COc1ccccc1[N+](=O)[O-]
C=CCOC(=O)CCCCCC

What follows are molecules tested against Retinoic acid receptor RXR-alpha (Homo sapiens) (UniProt P19793) (assay: ATG_RXRa_TRANS: Attagene TRANS-FACTORIAL HepG2 Assay for human Retinoid X Receptor alpha (RXRa) (AID 2283012)).
Sequence of Retinoic acid receptor RXR-alpha (Homo sapiens) (P19793 whole entry, looked up, the tested form may be a part): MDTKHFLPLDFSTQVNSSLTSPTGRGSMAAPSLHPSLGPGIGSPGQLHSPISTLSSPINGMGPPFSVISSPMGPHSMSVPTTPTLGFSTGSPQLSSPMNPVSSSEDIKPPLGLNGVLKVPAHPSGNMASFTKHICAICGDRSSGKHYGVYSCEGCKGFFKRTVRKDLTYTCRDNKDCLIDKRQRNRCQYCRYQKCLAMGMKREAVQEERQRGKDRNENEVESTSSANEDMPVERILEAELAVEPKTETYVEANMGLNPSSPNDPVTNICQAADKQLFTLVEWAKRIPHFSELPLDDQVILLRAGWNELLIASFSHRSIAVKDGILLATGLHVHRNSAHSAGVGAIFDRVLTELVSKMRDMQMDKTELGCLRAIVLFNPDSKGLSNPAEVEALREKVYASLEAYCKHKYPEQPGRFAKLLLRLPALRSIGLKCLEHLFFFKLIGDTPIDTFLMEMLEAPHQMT
How it was run: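 Chimeric NR-GAL4 trans-activation in HepG2, 24 h treatment; reporter transcripts quantified by fluorescence on capillary electrophoresis, analysed for upward change from DMSO.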

outcome, inactive:
Cc1ccc(OC(=O)c2ccccc2O)cc1
CCN(CCC#N)c1ccc(N=Nc2ccc([N+](=O)[O-])cc2)cc1
CC(=O)CC(=O)Nc1ccc(C)cc1C
Cc1c(C2(c3cc(Br)c(O)c(Br)c3C)OS(=O)(=O)c3ccccc32)cc(Br)c(O)c1Br
COCCOCCOCCO
OCC#CCO
CC(C)OCCO
CC(C)=CCCC(C)CC(=O)O (stereo not drawn)
CCCN(CCC)S(=O)(=O)c1ccc(C(=O)O)cc1
CC1CCC(C(C)C)C(O)C1 (stereo not drawn)
COC(=O)c1cccnc1
O=C1NC2NC(=O)NC2N1 (stereo not drawn)
NCc1ccco1
O=C(O)CCCCCCCCCCCC(=O)O
COc1ccccc1[N+](=O)[O-]
C=CCOC(=O)CCCCCC
